Screening results (PubChem BioAssay)
Rce1 inh: blocks yeast Ras-converting enzyme. Q03530. yeast membranes, quenched prenylated peptide cleavage fluorescence. calls only. 290,000 compounds, 0.27% hits;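 active means fall in fluorescence gain of 50% or more versus controls, with final raw signal at or below 3038400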;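 further: plate controls were neutral control wells for no effect and wells lacking membranes for full effect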
ALR H2O2 inh: human ALR oxidase inhibition via reduced H2O2; P55789; purified ALR, DTT oxidation, H2O2 HRP-luminol luminescence; inhibition, % (test concentration not listed); 290,000 compounds, 3.8% hits;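 active means mean replicate inhibition above about 79%, with every replicate also reaching it, limit read from the data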
HDAC3 inhib: human HDAC3 inhibition; AID 2718; recombinant HDAC3, fluorogenic peptide/trypsin coupled, fluorescence; O15379; 320,000 compounds, 0.15% hits; inhibition, % at 8.3 µM; in the data active means inhibition above about 26%, passing the limit was not always enough
Rtt109 Vps75: inhibitors of Candida albicans Rtt109/Vps75 histone acetyltransferase. inhibition, % at 34.9 µM. purified Rtt109/Vps75, ThioGlo CoA-SH fluorescence, 4 h. 330,000 compounds, 0.16% hits;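 active means inhibition of at least 50% in every replicate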
Target sequence (Q5AAJ8 whole entry, looked up): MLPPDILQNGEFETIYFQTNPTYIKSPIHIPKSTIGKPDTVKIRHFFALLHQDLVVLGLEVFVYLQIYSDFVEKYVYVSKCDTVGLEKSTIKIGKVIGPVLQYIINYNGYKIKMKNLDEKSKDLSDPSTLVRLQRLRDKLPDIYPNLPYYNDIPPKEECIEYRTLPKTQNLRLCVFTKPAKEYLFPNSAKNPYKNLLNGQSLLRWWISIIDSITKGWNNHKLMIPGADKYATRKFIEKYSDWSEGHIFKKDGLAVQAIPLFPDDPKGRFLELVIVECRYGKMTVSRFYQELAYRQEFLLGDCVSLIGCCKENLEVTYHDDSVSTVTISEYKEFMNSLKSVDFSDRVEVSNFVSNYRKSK
Efflux pump mplx: blocks antifungal efflux pumps in multiplex yeast assay; S. cerevisiae Candida pump triplex, Nile Red efflux; inhibition, % at 10 µM; 330,000 compounds, 0.44% hits; AID 485275;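 active means plate passing quality check with inhibition over a set limit, or well fluorescence over plate mean plus 4 SD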;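 further: Nile Red retained in pooled yeast measured as flow cytometry median fluorescence; 0% = buffer negative control and 100% = Enniatin B positive control; higher means more Nile Red kept so more efflux inhibition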
GRK2 aptamer HTS: human GRK2 inhibition via aptamer displacement; P25098; bead flow cytometry, FAM-aptamer displacement from GRK2; inhibition of aptamer binding, % at 10 µM; 330,000 compounds, 0.59% hits;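 active means inhibition of aptamer binding above 40%, roughly 3 SD of noise, on plates passing a quality check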;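 further: median bead fluorescence of bound FAM aptamer so fluorescent compounds give negative values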
Starred values were filed as active, the others as inactive; i = inactive; ? = inconclusive; nt = no result given; + = active, no number. Shown are actives, neighbours in structure and some others; about 4.5% of the full set was active somewhere.

SMILES | Rce1 inh | ALR H2O2 inh | HDAC3 inhib | Rtt109 Vps75 | Efflux pump mplx | GRK2 aptamer HTS
COc1ccc(OC)c(C2CC(=O)N3CN(c4ccccc4)CSC3=C2C#N)c1 (stereo not drawn) | i | -6 | 54* | 19 | 0 | 1
Cc1ccc2nc(SCC(=O)Nc3ccc4c(c3)OCCO4)nc(=O)n2c1 | i | 98* | 5 | ? | 0 | 3
Cc1ncc(COCc2ccccc2)c(CO)c1OCc1ccccc1 | nt | nt | nt | -5 | nt | nt
O=C(Nc1c2c(nn1-c1cccc(Cl)c1)CS(=O)(=O)C2)c1ccco1 | i | 1 | 1 | ? | 0 | 9
COc1ccc(-c2ccc(/C=C(\NC(=O)c3ccccc3)C(=O)N3CCOCC3)o2)cc1 | i | 98* | 6 | 30 | 0 | 0
C[C@@H]1O[C@@H](OC[C@H]2O[C@@H](Oc3c(-c4ccc(O)c(O)c4)oc4cc(O)cc(O)c4c3=O)[C@H](O)[C@@H](O)[C@@H]2O)[C@H](O)[C@H](O)[C@H]1O | i | 99* | 4 | 13 | 0 | 10
Fc1ccc(-n2c(CN3CCCCC3)n[nH]c2=S)cc1 | i | 87* | 10 | -14 | 0 | 2
CC[n+]1c(/C=C(\C)Nc2ccccc2)sc2ccccc21 | nt | 89* | ? | 6 | 0 | 1
O=C(CCCCCNC(=S)Nc1ccc(Cl)cc1)C[N+](=O)[O-] | i | 7 | 9 | -8 | 0 | 1
Cc1cc(C)nc(NS(=O)(=O)c2ccc(NC(=O)COc3ccccc3)cc2)n1 | i | 99* | 4 | 7 | 0 | 0
Cc1ccc2sc(N(CCCN(C)C)C(=O)CCS(=O)(=O)c3ccccc3)nc2c1C | i | 98* | -5 | -3 | 0 | 0
Cc1cc(NC(=O)Nc2ccccc2F)ccc1Br | i | -2 | -6 | nt | 0 | 0
O=C(O)CC(NC(=O)C12CC3CC(CC(C3)C1)C2)c1ccc2c(c1)OCO2 (stereo not drawn) | i | 1 | -2 | -2 | 0 | 1
C[C@H](CO)N1C[C@H](C)[C@@H](CN(C)C(=O)Nc2ccc3c(c2)OCO3)Oc2ccc(NC(=O)Cn3cnnn3)cc2C1=O | nt | -9 | 1 | -4 | 0 | 0
Cc1ccc(C2c3[nH]c4ccccc4c3C[C@H]3C(=O)N(c4ccccc4C(=O)N4CCC(C(=O)O)CC4)C(=O)N23)cc1 (stereo partly drawn) | i | 16 | -3 | 3 | 0 | 0
Cc1cc(Nc2ccccc2)n(CCO)n1 | i | 99* | ? | nt | 0 | 0
COc1ccc(CCNC(=O)CSc2ccccc2)cc1OC | i | nt | -3 | -1 | 0 | 0
O=C(c1cn(-c2ccccc2)nc1-c1cccs1)N1CCN(c2ccccc2)CC1 | + | -7 | -2 | 1 | 0 | 2
CSCC[C@H](NC(=O)Cc1ccc(Cl)cc1)C(=O)N1CCC2(CC1)NCCc1[nH]cnc12 | i | 2 | 0 | 6 | 0 | 0
O=C(NCCCn1ccnc1)C(=O)NCC(c1ccco1)N1CCN(c2ccccc2)CC1 (stereo not drawn) | i | 99* | 8 | 31 | 0 | 0
Cc1ccc(C(=O)N2CCN(c3ccccn3)CC2)cc1[N+](=O)[O-] | i | 9 | 7 | -2 | 0 | 1
COc1ccccc1NC(=O)c1cc2ccccc2o/c1=N\O | i | 10 | 3 | 4 | 0 | 1
CCOc1ccc(S(=O)(=O)NCCCn2ccnc2)cc1 | i | -5 | -2 | 11 | 0 | 0
CC(Sc1nc2ccccc2n1C)C(=O)Nc1ccc(N2CCOCC2)cc1 (stereo not drawn) | i | 95* | 3 | 6 | 0 | 7
COc1ccc(N)c2c1C(=O)c1ccccc1C2=O | i | -1 | 1 | -4 | 1 | 8
SMILES | Rce1 inh | ALR H2O2 inh | HDAC3 inhib | Rtt109 Vps75 | Efflux pump mplx | GRK2 aptamer HTS
O=C(O)CCCC(=O)N1N=C(c2c(-c3ccccc3)c3cc(Cl)ccc3[nH]c2=O)CC1c1cccs1 (stereo not drawn) | i | 87* | -7 | nt | 0 | 13
CN/N=C/c1ccc(C#N)cc1 | i | 99* | ? | -2 | 0 | 1
CCOC(=O)C1CCN(C(=O)Cc2c(F)cccc2Cl)CC1 | i | 0 | 1 | -1 | 0 | 3
O=c1cc(CSc2nc3ccccc3[nH]2)c2ccccc2[nH]1 | i | 91* | 3 | -8 | 0 | 4
COc1ccccc1-c1cn[nH]c1-c1ccc(OCC(=O)NN)cc1O | i | 95* | -8 | -8 | 0 | 0
CCN1CCc2nc(SCC(=O)Nc3ccc(OC)cc3)c(C#N)cc2C1 | i | 99* | 8 | 11 | 0 | 3
